From PMC4336329 (PLoS ONE, 2015)
Hit rate of the full screen: of about 310,000 compounds, about 2,200 (0.71%) showed an effect of 50% or more. The effect is printed as a negative number. The sample as a whole holds a higher share of strong results than the screen did.

molecular target: human ether-à-go-go-related gene (hERG) potassium channel (human, UniProt Q12809); experiment: primary screen, population patch clamp on CHO cells stably expressing hERG; higher = less effect of the substance
Sequence (Q12809 whole entry, looked up): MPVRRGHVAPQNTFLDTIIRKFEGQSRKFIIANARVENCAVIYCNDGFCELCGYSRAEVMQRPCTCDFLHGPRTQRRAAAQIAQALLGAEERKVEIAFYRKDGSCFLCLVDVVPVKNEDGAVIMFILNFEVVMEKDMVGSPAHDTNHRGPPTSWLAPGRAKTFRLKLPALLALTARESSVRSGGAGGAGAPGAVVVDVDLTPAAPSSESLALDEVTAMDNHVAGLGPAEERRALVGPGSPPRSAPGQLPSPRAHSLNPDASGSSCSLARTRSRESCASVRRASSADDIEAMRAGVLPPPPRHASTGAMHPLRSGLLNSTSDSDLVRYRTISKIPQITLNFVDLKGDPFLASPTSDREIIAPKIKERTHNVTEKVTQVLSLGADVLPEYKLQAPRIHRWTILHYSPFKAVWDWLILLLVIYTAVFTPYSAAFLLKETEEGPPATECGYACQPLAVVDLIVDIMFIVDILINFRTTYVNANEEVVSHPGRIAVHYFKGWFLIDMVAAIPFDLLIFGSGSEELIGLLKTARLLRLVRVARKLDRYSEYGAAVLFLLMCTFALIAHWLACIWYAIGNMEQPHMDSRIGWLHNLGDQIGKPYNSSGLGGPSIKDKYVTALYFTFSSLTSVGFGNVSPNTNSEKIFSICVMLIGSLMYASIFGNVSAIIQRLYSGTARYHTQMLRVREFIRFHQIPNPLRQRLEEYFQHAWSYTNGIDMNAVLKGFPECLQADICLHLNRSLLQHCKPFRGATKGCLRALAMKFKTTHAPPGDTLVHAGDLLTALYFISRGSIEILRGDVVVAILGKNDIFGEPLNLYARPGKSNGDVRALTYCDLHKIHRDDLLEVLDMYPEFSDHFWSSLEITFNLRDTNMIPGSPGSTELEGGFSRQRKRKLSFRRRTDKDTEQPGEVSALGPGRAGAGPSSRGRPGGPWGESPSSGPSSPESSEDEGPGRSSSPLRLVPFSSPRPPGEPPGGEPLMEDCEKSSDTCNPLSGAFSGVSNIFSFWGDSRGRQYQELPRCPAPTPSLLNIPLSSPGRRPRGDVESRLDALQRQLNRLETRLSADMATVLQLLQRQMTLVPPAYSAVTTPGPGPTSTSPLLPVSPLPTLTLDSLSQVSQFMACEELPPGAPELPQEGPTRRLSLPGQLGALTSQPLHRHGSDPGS

Compound	hERG current change (%, negative = inhibition) at 1uM [%]
O=c1c2c(nc3n1CCS3)c1cc(F)ccc1n2Cc1cc(=O)n2cc(Cl)ccc2n1	10.3
c1ccc(CN2CCC(Nc3ncnc4sccc34)CC2)cc1	-31.2
Cc1ccc([N+](=O)[O-])cc1N/C=C1\CCCCC1=O	16.5
O=C(NCc1cc(C(F)(F)F)cc(C(F)(F)F)c1)C1CC(c2ccc(C(F)(F)F)cc2)=NO1 (stereo not drawn)	18.6
C#CC1CN(Cc2ccccc2)CC(C#C)N1C.Cl (stereo not drawn)	15.1
CCCCN(C)C1=Nc2cccc3cccc1c23	-54.9
O=C(NCCCn1ccnc1)/C(=C\c1cccs1)NC(=O)c1cccs1	-27.6
CC(=O)c1cc(C#N)c(SCc2ccc([N+](=O)[O-])cc2)nc1C	10.4
O=C(CCSc1ccccc1)OCn1nnc2ccccc2c1=O	13.7
CC1(C)C(=O)C2(CCCCC2)C(=O)OC1C(=O)c1ccccc1 (stereo not drawn)	6.81
O=C(CN1CCN(C(=O)c2cncn2-c2ccccc2)CC1)Nc1ccccc1Cl	-83.4
CCn1c(=O)c(CCC(=O)NCC2CCCO2)c(C)c2c(C)nn(-c3ccc(C)cc3)c21 (stereo not drawn)	19.9
COCCNC(=S)N/N=C/c1ccc([N+](=O)[O-])cc1	12
COc1cccc(NC(=O)Nc2nnc(CC(=O)Nc3ccccc3)s2)c1	6.56
O=C(CN1CCN(Cc2ccccc2)CC1)N/N=C/C=C/c1ccccc1[N+](=O)[O-]	-32.1
Cc1cccc(C)c1OCC(O)CN1CCN(c2ccccn2)CC1 (stereo not drawn)	-1.11
O=C(c1ccccc1)N1CCN(C(=O)c2ccc([N+](=O)[O-])cc2)CC1	-4.32
Cn1c(Nc2ccc(F)cc2)nc2ccccc21	-77.5
Cc1ccc(NC(=O)CCC(=O)c2ccc(Br)cc2)cc1	10.9
COc1ccc(CCNC(=O)/C=C/c2ccco2)cc1OC	5.95
O=C(CN1CCN(C/C=C/c2ccccc2)CC1)NC(=O)NC1CCCCC1	-69.7
Cc1c(NC(=S)N2CCN(c3cccc(Cl)c3)CC2)c(=O)n(-c2ccccc2)n1C	9.46
O=C(NCCCc1ccccc1)C1CCC(=O)N(Cc2ccc(Cl)cc2)C1 (stereo not drawn)	-6.98
Br.CCCCCCn1c2c(c(=N)c3c1CCC3)CCC2	-54
